Results taken from PubChem BioAssay AID371 (SRMLSC, 2006).
The whole screen tested about 3,300 compounds, of which about 280 (8.5%) were called active.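 The calls were made as follows: active = mean growth inhibition over the two runs of 50% or more; inactive = mean growth inhibition under 50%.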 Many of the other results were omitted from the sample, so actives are more common in it than they were.

Assay: A549 NSCLC cell proliferation inhibitors – ATP luminescence, human non-small cell lung line, primary screen (AID 371);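 also: compound exposure lasted 72 h before the ATP read; 0% = untreated cell signal and 100% = no luminescence left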
Details: at 10 µM, active compounds read high

Structure (SMILES) | growth inhibition
CC(=O)C1(c2ccccc2)CCNCC1 | 2.01% (inactive)
Clc1ccc(COC(Cn2ccnc2)c2ccc(Cl)cc2Cl)c(Cl)c1 (stereo not given) | 92.5% (active)
CCCCOCCCn1c(N)c(C(=O)OC(C)COC)c2nc3ccccc3nc21 (stereo not given) | 36.6% (inactive)
Cn1c(O)c(C(=O)c2ccccc2Cl)c(=O)n(C)c1=O | 2.11% (inactive)
OC1(c2ccc(F)cc2)CCNC1 (stereo not given) | -3.04% (inactive)
C[C@H]1CCC/C=C/C2C[C@H](O)CC2[C@H](O)/C=C/C(=O)O1 (stereo not given in full) | 76% (active)
CCCCNC(=O)Nc1ccc(C(O)(C(=O)OC)C(F)(F)F)cc1 (stereo not given) | -4.53% (inactive)
CCCCOCCCn1c(N)c(C(=O)OCCOC)c2nc3ccccc3nc21 | 23.4% (inactive)
C=CCn1c(O)c(C=Nc2ccc(N(CC)CC)cc2)c(=O)[nH]c1=O | 4.7% (inactive)
CN1CCc2nc(SCC(=O)OC(C)(C)C)c(C#N)cc2C1 | 25.1% (inactive)
CCOc1ccccc1-n1c(O)c(C=Nc2c(C)n(C)n(-c3ccccc3)c2=O)c(=O)[nH]c1=O | 0.12% (inactive)
CC(=O)OC1(c2ccc(C)cc2)CN2CCC1c1ccccc12 (stereo not given) | 6.24% (inactive)
C[C@@]1(CO)[C@H](O)CC[C@@]2(C)[C@H]1CC[C@H]1C[C@@H]3C[C@@]12CC[C@]3(O)CO | 69.6% (active)
O=C1c2ccccc2C(=O)N1Cc1nc2ccccc2c(=O)n1-c1cccnc1 | -0.22% (inactive)
COc1ccc2[nH]cc(CCN(C)C)c2c1 | 1.86% (inactive)
CC(C)(C)OC(=O)c1c(N)n(Cc2ccco2)c2nc3ccccc3nc12 | 56.9% (active)
CCCCSP1(=S)NCCCO1 (stereo not given) | 19.6% (inactive)
CCCCCCn1c(O)c(C(C)=NC)c(=O)[nH]c1=O | 8.94% (inactive)
CC1CCC(C(C)C)C(OP(N)(=O)c2ccccc2)C1 (stereo not given) | 16.9% (inactive)
Cc1c(N=Cc2c(O)n(Cc3ccco3)c(=O)[nH]c2=O)c(=O)n(-c2ccccc2)n1C | -0.44% (inactive)
Cc1c(N=Cc2c(O)n(CCc3ccc(F)cc3)c(=O)[nH]c2=O)c(=O)n(-c2ccccc2)n1C | 12.3% (inactive)
CCOC(C(=O)OCC(O)CN(CC)CC)(c1ccccc1)c1ccccc1 (stereo not given) | 15.7% (inactive)
CCN(CC)CCN=Cc1c(O)n(CCc2ccccc2)c(=O)[nH]c1=O | 2.4% (inactive)
CC(C)OC(=O)c1c(N)n(Cc2ccco2)c2nc3ccccc3nc12 | 18.6% (inactive)

Structure (SMILES) | growth inhibition
CCCC12CN3CN(C1)CC(CCC)(C3)C2O (stereo not given) | -0.83% (inactive)
O=c1[nH]c(=O)n(CCc2ccccc2)c(O)c1C=NCCCn1ccnc1 | -3.73% (inactive)
C[C@H]1CCCC(=O)CCCCCc2cc(O)cc(O)c2C(=O)O1 | 52.1% (active)
O=P(c1ccccc1)(c1ccccc1)N1CCCCC1 | 8.66% (inactive)
COCCOC(=O)c1c(N)n(Cc2ccco2)c2nc3ccccc3nc12 | 12.9% (inactive)
O=c1[nH]c(=O)n(Cc2ccco2)c(O)c1C=NCc1ccc2c(c1)OCO2 | 18.1% (inactive)
O=C1C2CCN(CC2)[C@@H]1Cc1ccc2ccccc2c1O | 7.73% (inactive)
O=c1[nH]c(=O)n(Cc2ccco2)c(O)c1C=NCCN1CCOCC1 | 0.93% (inactive)
CCOc1ccc(Cc2c(O)[nH]c(=O)[nH]c2=O)cc1 | -5.3% (inactive)
C=CCn1c(O)c(C=NCCN(C)C)c(=O)[nH]c1=O | 2.68% (inactive)
c1ccc(Cn2ccnc2)cc1 | 8.97% (inactive)
COc1cccc(-n2c(C)nc3ccccc3c2=O)c1 | 9.28% (inactive)
O=C(O)CCCc1ccc(N(CCCl)CCCl)cc1 | 50.8% (active)
CCCCC1(CN2CCCC2=O)C(=O)NC(=O)NC1=O | 3.02% (inactive)
O=c1[nH]c(O)c(C=NC2CCN(Cc3ccccc3)CC2)c(=O)[nH]1 | 6% (inactive)
COCC(C)OC(=O)c1c(N)n(Cc2ccco2)c2nc3ccccc3nc12 (stereo not given) | 14% (inactive)
CCOc1ccccc1-n1c(O)c(C=Nc2ccc(N(CC)CC)cc2)c(=O)[nH]c1=O | 45.4% (inactive)
CC(C)[C@@]1(NC(=O)[C@@H]2C=C3c4cccc5[nH]cc(c45)C[C@H]3N(C)C2)O[C@@]2(O)[C@@H]3CCCN3C(=O)[C@H](Cc3ccccc3)N2C1=O | 35.2% (inactive)
COc1cccc(CN2CCN(C(=O)COc3ccc4ccccc4c3)CC2)c1 | 33.9% (inactive)
CC(C)[C@@]1(NC(=O)[C@@H]2C[C@@H]3c4cccc5[nH]cc(c45)C[C@H]3N(C)C2)O[C@@]2(O)[C@@H]3CCCN3C(=O)[C@H](Cc3ccccc3)N2C1=O | 85.1% (active)
CN(C)CCOC(=O)c1cn(Cc2ccccc2)c2ccccc12 | 61.2% (active)
CCC(=NCCOc1ccc(Cl)cc1)c1c(O)n(C)c(=O)n(C)c1=O | 55.2% (active)
CCCCSP1(=S)NCCCN1 | 2.57% (inactive)
Clc1ccc(COC(Cn2ccnc2)c2ccc(Cl)cc2Cl)cc1 (stereo not given) | 91.6% (active)

Structure (SMILES) | growth inhibition
O=c1[nH]c(=O)n(C2CCCCC2)c(O)c1C=NCCCn1ccnc1 | 3.81% (inactive)
O=c1[nH]c(=O)n(Cc2ccccc2)c(O)c1C=NCCN1CCNCC1 | 4.69% (inactive)
CC(C)[C@H]1C(=O)N2CCC[C@H]2[C@]2(O)O[C@](NC(=O)[C@@H]3C=C4c5cccc6[nH]cc(c56)C[C@H]4N(C)C3)(C(C)C)C(=O)N12 | 37.3% (inactive)
CCCCNC(=O)Nc1ccc(C(O)(C(=O)OCC)C(F)(F)F)cc1 (stereo not given) | -3.41% (inactive)
CCN(CC)CCCNC(=O)c1c(O)c2ccccc2n(Cc2ccccc2)c1=O | 91.6% (active)
CCCN(CC#CCO)CCC | 0.1% (inactive)
CC1=C(C(=O)OC(C)C)[C@]2(C(=O)N(CC(N)=O)c3ccccc32)C(C#N)=C(N)O1 | 5.06% (inactive)
CC(=NCCO)c1c(O)n(C)c(=O)n(C)c1=O | -4.52% (inactive)
CCN(CC)c1ccc(N=Cc2c(O)n(-c3ccccc3C)c(=O)[nH]c2=O)cc1 | 29.6% (inactive)
COc1ccc(Cn2c(O)c(C=NCCCn3ccnc3)c(=O)[nH]c2=O)cc1 | -7.41% (inactive)
CN1CCC(OC(=O)C2c3ccccc3Oc3ccccc32)CC1 | 13% (inactive)
C=CCC1(CN2CCCCCC2=O)C(=O)NC(=O)NC1=O | 2.99% (inactive)
O=c1c(C=NCCN2CCNCC2)c(O)n(C2CCCCC2)c(=O)n1C1CCCCC1 | 82.3% (active)
COc1ccc(C2SCC(=O)Nc3c2c(=O)[nH]n3C2CCCCCC2)cc1 (stereo not given) | 25.3% (inactive)
Cc1c2ccncc2c(C)c2c1[nH]c1ccccc12 | 95% (active)
OC(c1ccc(F)cc1)C(c1ccccc1)N1CCOCC1 (stereo not given) | 7.16% (inactive)
Clc1ccc(CSC(Cn2ccnc2)c2ccc(Cl)cc2Cl)cc1 (stereo not given) | 93.2% (active)
CC1CN=C(Nc2ccc(N(C)C)cc2)S1 (stereo not given) | 0.47% (inactive)
O=C(CCCN1CCC2(CC1)C(=O)NCN2c1ccccc1)c1ccc(F)cc1 | 54.1% (active)
Nc1c(C(=O)NCc2ccco2)c2nc3ccccc3nc2n1CCN1CCCCC1 | 91.8% (active)
CN1CCc2c(c(N3CCCCC3)nc3n[nH]c(N)c23)C1 | 0.74% (inactive)
COc1ccc(C(=O)CN2CCOCC2)cc1F | 16% (inactive)
CC1(C)NCCN2C(=O)CSC21 (stereo not given) | -1.76% (inactive)
OC(Cc1ccccc1)(c1ccccc1)C1CN2CCC1CC2 (stereo not given) | 34.4% (inactive)

Structure (SMILES) | growth inhibition
O=c1[nH]c(=O)n(-c2cccc(Cl)c2)c(O)c1C=NCCN1CCCCC1 | 4.68% (inactive)
O=C(COc1ccc2ccccc2c1)N1CCN(C2CCN(Cc3ccccc3)CC2)CC1 | 36.9% (inactive)
CCN(CC)CCCC(C)N=C(c1ccccc1)c1c(O)n(C)c(=O)n(C)c1=O (stereo not given) | 7.06% (inactive)
CCOc1ccc(-n2c(O)c(C=Nc3ccc(N(CC)CC)cc3)c(=O)[nH]c2=O)cc1 | 9.98% (inactive)
O=C(c1ccco1)C12CN3CN(CN(C3)C1)C2 | -3.02% (inactive)
c1ccc2c(c1)[nH]c1cnccc12 | -5.8% (inactive)
Cc1c(N=Cc2c(O)n(CCc3ccccc3)c(=O)[nH]c2=O)c(=O)n(-c2ccccc2)n1C | 79.2% (active)
O=C(Nc1ccncc1)c1c(O)c2ccccc2n(Cc2ccccc2)c1=O | 68.1% (active)
CCOC(=O)c1cc(C)n(CCc2cnc[nH]2)c1C | 9.02% (inactive)
Cn1c(O)c(C=NCCCNC2CCCCC2)c(=O)n(C)c1=O | 0.52% (inactive)
O=c1[nH]c(=O)n(CCc2ccccc2)c(O)c1C=NCCN1CCNCC1 | -7.13% (inactive)
CNCCc1nc(N)n[nH]1 | 1.61% (inactive)
COCCOC(=O)C1=C(N)Oc2c(c(=O)oc3ccccc23)[C@@]12C(=O)Nc1ccccc12 | -4.66% (inactive)
Cc1ccc2c(c1)[C@@H]1CN(C)CC[C@@H]1N2C(=O)Nc1cccc(C(F)(F)F)c1 | 83% (active)
CCC(=NCCN1CCCCC1)c1c(O)n(C)c(=O)n(C)c1=O | -4.37% (inactive)
O=c1[nH]c(=O)n(Cc2ccccc2)c(O)c1C=NCCN1CCOCC1 | -6.38% (inactive)
Nc1c(C(=O)NCc2ccco2)c2nc3ccccc3nc2n1Cc1ccc(F)cc1 | 86.7% (active)
CCOCCN1CCC(OC(C)=O)C(C)C1 (stereo not given) | 1.45% (inactive)
CCCCCCn1c(O)c(C=NCCN2CCCCC2)c(=O)[nH]c1=O | -5.08% (inactive)
CCCCCCn1c(O)c(C=Nc2c(C)n(C)n(-c3ccccc3)c2=O)c(=O)[nH]c1=O | 6.23% (inactive)
COc1cc2[nH]c(=O)n(-c3cccc(Cl)c3)c(=O)c2cc1OC | 3.67% (inactive)
OCCOCC#CCN1CCOCC1 | 0.81% (inactive)
CCCc1nc2ccccc2c(=O)n1-c1ccccc1OC | -0.02% (inactive)
